The record followed here is PubChem BioAssay (NCATS).

Records with an inconclusive call do not appear. Where a call stands in place of a potency, no number is given. The source made the active and inactive calls. Calls come from the whole dose curve; as a rule, active = well fitted inhibition curve with a large enough effect; inconclusive = small, poorly fitted or top-dose-only effect; inactive = no such curve, though single readings can be large or run the other way.
Potency is the fitted concentration of half-maximal effect.

This experiment has as its system Zika virus NS2B-NS3 protease (unlinked). The experiment is described as follows: Optimization of GU AMC qHTS for Zika virus inhibitors: Unlinked NS2B-NS3 protease assay (AID 1347151). Note: nearly all actives have a fitted effect of over 80% in size. As to conditions: recombinant ZIKV NS2B-NS3 protease, fluorogenic AMC substrate; series mostly up to 52.5 µM. The essentials:
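Percent inhibition is derived from the 15-min change in AMC fluorescence, normalized against no-inhibitor and no-enzyme controls, then fitted to a 4-parameter Hill curve. Aprotinin was the intraplate control.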
Regarding `Nc1nc(N)c2nc(-c3ccccc3)c(N)nc2n1`, the Potency result was “inactive”. The value for `OC(CCN1CCCCC1)(c1ccccc1)C1CCCCC1` (configuration not stated) was “inactive”; that for `CC(=O)OC(C)C[N+](C)(C)C` (configuration not stated) was “inactive”; that for `COCCCC/C(=N\OCCN)c1ccc(C(F)(F)F)cc1` was “inactive”.

As to `C[C@]12CC[C@@H]3c4ccc(O)cc4C[C@@H](CCCCCCCCCS(=O)CCCC(F)(F)C(F)(F)F)[C@H]3[C@@H]1CC[C@@H]2O` (some centres not stated), the Potency entry is “inactive”.

Regarding `CCN(Cc1ccncc1)C(=O)C(CO)c1ccccc1` (configuration not stated), the Potency entry is “inactive”. The value for `C[n+]1cc2c3c(ccc2c2ccc4cc5c(cc4c21)OCO5)OCO3` was 5.97 µM (active); that for `Cc1nc2c([nH]1)c(=O)n(C)c(=O)n2Cc1ccco1` was “inactive”; that for `COC(=O)[C@H]1[C@H]2C[C@@H]3c4[nH]c5cc(OC)ccc5c4CCN3C[C@H]2C[C@@H](OC(=O)c2cc(OC)c(OC)c(OC)c2)[C@@H]1OC` was 15 µM (active).

On to `CC(C)[N+](C)(CCOC(=O)C1c2ccccc2Oc2ccccc21)C(C)C`, for which the Potency result was “inactive”.

Take `CCN(CC)CCNC(=O)c1ccc(NC(C)=O)cc1`: the Potency entry is “inactive”. The value for `CC(=O)Oc1cc(C(C)C)c(OCCN(C)C)cc1C` was “inactive”; that for `C[C@]12C=CC(=O)C=C1CC[C@H]1[C@@H]3C[C@@H](O)[C@](O)(C(=O)CO)[C@@]3(C)C[C@H](O)[C@@]12F` was “inactive”; that for `CCCNC(C)C(=O)Nc1ccccc1C` (configuration not stated) was “inactive”. The value for `CNC1(C)C2CCC(C2)C1(C)C` (configuration not stated) was “inactive”; that for `C(=C\c1ccccc1)/CN1CCN(C(c2ccccc2)c2ccccc2)CC1` was “inactive”. The value for `O=C(O)CN(CCN(CC(=O)O)CC(=O)O)CCN(CC(=O)O)CC(=O)O` was “inactive”.
